Structures can show the parent of a compound that is named as a salt.
The molecules below were run on thyroid hormone receptor (endogenous TRα and TRβ). Conditions: read-out: Average AC50 (uM) GH3-TRE-Antag, antagonist mode, 1 nM T3, no GH3 cytotoxicity hit.
Design: species or system GH3-TRE-Luc (rat pituitary); GH3-TRE-Luc luciferase reporter, antagonist mode against 1 nM T3, loss of signal, qHTS

SMILES | AC50 [µM]
O=c1[nH]c(Cl)c(Cl)cc1Cl [3,5,6-Trichloro-2-pyridinol] | 76.8
CCCCC[C@H](O)/C=C/[C@H]1[C@H](O)CC(=O)[C@@H]1C/C=C\CCCC(=O)O [Dinoprostone] | 4.68
Cc1cc(O)c2c(O)c3c(O)cccc3cc2c1 [Chrysarobin] | 28.1
Nc1ccc(N)c(Cl)c1 [2-Chloro-1,4-diaminobenzene sulfate] | 50.5
CC(C)Cc1ccc(C(C)C(=O)O)cc1 (stereo not shown) [Ibuprofen] | > 50
CCCN(CCC)C(=O)Cc1c(-c2ccc(Cl)cc2)nc2ccc(Cl)cn12 [Alpidem] | 25.1
CN1C(=O)[C@@H](NC(=O)c2cc3ccccc3[nH]2)N=C(c2ccccc2)c2ccccc21 [Devazepide] | 6.13
O=C(c1ccccc1)c1cc(Cl)ccc1O [(5-Chloro-2-hydroxyphenyl)phenylmethanone] | 84.3
O=C(O)C(F)(F)C(F)(F)C(F)(F)C(F)(F)C(F)(F)C(F)(F)C(F)(F)C(F)(F)F [Perfluorononanoic acid] | 71.7
O=C(Nc1ccccc1-c1ccc(Cl)cc1)c1cccnc1Cl [Boscalid] | > 100
CCCCCCCCCCCCN [1-Dodecanamine] | 74.1
Cc1occc1SSc1ccoc1C [Bis(2-methyl-3-furyl)disulfide] | 65.9
Nc1c(Br)cc(Br)cc1CN[C@H]1CC[C@H](O)CC1 [Ambroxolhydrochloride] | 24.9
CS(=O)(=O)Nc1ccc([N+](=O)[O-])cc1Oc1ccccc1 [Nimesulide] | > 20
CCOC(=O)NCCOc1ccc(Oc2ccccc2)cc1 [Fenoxycarb] | 75.9
O=C(O)c1cc(Oc2ccc(C(F)(F)F)cc2Cl)ccc1[N+](=O)[O-] [Acifluorfen] | 71.8
c1ccc2c(c1)ccc1ccccc12 [Phenanthrene] | 50.1
Cc1c(F)c(F)c(COC(=O)[C@H]2[C@@H](/C=C(\Cl)C(F)(F)F)C2(C)C)c(F)c1F (racemic) [Tefluthrin] | 59.6
O=C1[C@H](CC[C@H](O)c2ccc(F)cc2)[C@@H](c2ccc(O)cc2)N1c1ccc(F)cc1 [Ezetimibe] | 33.5
CCCCCCCCCCCCCOS(=O)(=O)O [Sodium tridecyl sulfate] | 67.6
CCOC(=O)c1c(N)sc2c1CCN(Cc1ccccc1)C2 [Tinoridine] | 37.8
c1ccc(Nc2ccccc2)cc1 [Diphenylamine] | 83.1
COc1cc([C@@H]2c3cc4c(cc3[C@@H](O[C@@H]3O[C@@H]5CO[C@@H](C)O[C@H]5[C@H](O)[C@H]3O)[C@H]3COC(=O)[C@H]23)OCO4)cc(OC)c1OP(=O)(O)O [Etoposide phosphate] | 21
O=C(Nc1ccc([N+](=O)[O-])cc1)Nc1ccc([N+](=O)[O-])cc1 [4,4'-Dinitrodiphenylurea] | 0.491
COc1ccc(O)cc1 [4-Methoxyphenol] | > 50
